Measurements from PubChem BioAssay (NCI).
This is part of a sample that, as a whole, favours compounds with a hit. Of some 79,000 tested, about 15% had one in any assay. A number with no mark means an inactive call. Activity calls are given as the source filed them. Cut-off read from the data, not from the text of the source: active = growth inhibition above about 70%; inactive = the rest.

What was measured:
[1] = NCI Yeast Anticancer Drug Screen. Data for the rad50 strain (AID 155);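 note: 0% = growth of vehicle-only cultures of the same strain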; conditions: S. cerevisiae rad50 strain growth inhibition, stronger effect = higher value
How it was run: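 Inhibition values express reduced yeast growth in compound-treated cultures relative to vehicle-treated controls.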

[2] = NCI Yeast Anticancer Drug Screen. Data for the mec2-1 strain (AID 157); conditions: S. cerevisiae mec2-1 strain, stronger effect = higher value
How it was run: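 Yeast mec2-1 mutant treated with compound. Readout: growth inhibition vs vehicle controls.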

[3] = NCI Yeast Anticancer Drug Screen. Data for the sgs1 mgt1 strain (AID 161);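 note: 0% = growth of cultures given vehicle only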; conditions: S. cerevisiae sgs1 mgt1 strain, stronger effect = higher value
How it was run: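 Mutant yeast exposed to compound; growth scored against vehicle-only wells.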

[4] = NCI Yeast Anticancer Drug Screen. Data for the cln2 rad14 strain (AID 165);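 note: 0% = growth equal to vehicle treated cultures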; conditions: S. cerevisiae cln2 rad14 strain, stronger effect = higher value
How it was run: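 cln2 rad14 yeast strain; compound exposure; growth inhibition read vs vehicle controls.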

[5] = NCI Yeast Anticancer Drug Screen. Data for the bub3 strain (AID 167); conditions: S. cerevisiae bub3 mutant strain, stronger effect = higher value
How it was run: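 Steps: expose the mutant yeast strain to compound; grow alongside vehicle-treated cultures; measure growth; express inhibition against the vehicle cultures.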

[6] = NCI Yeast Anticancer Drug Screen. Data for the mlh1 rad18 strain (AID 175); conditions: S. cerevisiae mlh1 rad18 strain growth inhibition, stronger effect = higher value
How it was run: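 Yeast w/ defined DNA-repair lesions; compound exposure; growth vs vehicle controls → % inhibition.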

[7] = at 5.0 µM (retest, dose inferred, filed as 0.5)
[8] = at 50.0 µM (retest, dose inferred, filed as 5.0)

| SMILES | growth inhibition [1, 7] | growth inhibition [1, 8] | growth inhibition ([1]; at 50.0 µM) | growth inhibition [2, 7] | growth inhibition [2, 8] | growth inhibition ([2]; at 50.0 µM) | growth inhibition [3, 7] | growth inhibition [3, 8] | growth inhibition ([3]; at 50.0 µM) | growth inhibition [4, 7] | growth inhibition [4, 8] | growth inhibition ([4]; at 50.0 µM) | growth inhibition [5, 7] | growth inhibition [5, 8] | growth inhibition ([5]; at 50.0 µM) | growth inhibition [6, 7] | growth inhibition [6, 8] | growth inhibition ([6]; at 50.0 µM) |
| --- | --- | --- | --- | --- | --- | --- | --- | --- | --- | --- | --- | --- | --- | --- | --- | --- | --- | --- |
| COC(=O)[C@@]12OC[C@]34[C@H]([C@@H](O)[C@@H]1O)[C@@]1(C)CC(=O)C(O)=C(C)[C@@H]1C[C@H]3OC(=O)[C@H](OC(=O)/C=C(\C)C(C)C)[C@@H]24 | 96% (active) | 99% (active) | 91.5% (active) | 95% (active) | 100% (active) | 93.7% (active) | 96% (active) | 99% (active) | 93% (active) | 96% (active) | 99% (active) | 90.8% (active) | 93% (active) | 99% (active) | 91.5% (active) | 97% (active) | 99% (active) | 92% (active) |
| CCN(CC)CC(=O)O[C@]1(CC)C(=O)OCc2c1cc1n(c2=O)Cc2cc3ccccc3nc2-1 | 93% (active) | 97% (active) | 83.2% (active) | 58% | 98% (active) | 87% (active) | 45% | 97% (active) | 85.1% (active) | 44% | 93% (active) | 62.5% | 43% | 97% (active) | 81.5% (active) | 91% (active) | 96% (active) | 85.6% (active) |
| N#CC(C#N)=Cc1ccc2c(c1)OC(Cl)O2 (configuration not stated) | 25% | 46% | 59.6% | 26% | 27% | 49.2% | 15% | 33% | 57.5% | 15% | 18% | 55.5% | -11% | 16% | 55.9% | 35% | 35% | 66.5% |
| O=P(O/C(=C\c1ccccc1)c1ccccc1)(c1ccccc1)c1ccccc1 | 18% | 96% (active) | 96.8% (active) | 17% | 98% (active) | 98.3% (active) | 15% | 98% (active) | 98.2% (active) | 8% | 97% (active) | 96.2% (active) | 11% | 97% (active) | 97% (active) | 7% | 97% (active) | 93.7% (active) |
| C/C=C(\C)C(=O)OC1C(C)=C2C(C1OC(=O)CCCCC)C(C)(OC(C)=O)CC(OC(=O)CCC)C1(O)C2OC(=O)C1(C)O (configuration not stated) | 26% | 85% (active) | 77.6% (active) | 15% | 86% (active) | 83.5% (active) | 20% | 91% (active) | 74.8% (active) | 34% | 95% (active) | 82.6% (active) | 17% | 92% (active) | 73.4% (active) | 34% | 87% (active) | 67.6% |
| CCC[CH2][Sn]1([CH2]CCC)[O]CC[S]1 | 83% (active) | 99% (active) | 99.1% (active) | 87% (active) | 99% (active) | 99% (active) | 81% (active) | 99% (active) | 98.2% (active) | 78% (active) | 99% (active) | 97.3% (active) | 87% (active) | 99% (active) | 96.1% (active) | 84% (active) | 99% (active) | 99.2% (active) |
| CC(C)=[CH][Sb]([Br])([CH]=C(C)C)([CH]=C(C)C)[CH]=C(C)C | -1% | 11% | 50.8% | -4% | 17% | 33.7% | -4% | 14% | 18.9% | -8% | 3% | -17.4% | 11% | 13% | 30.7% | -7% | 12% | 24.4% |
| C=CO/C(C)=C(\[Se]c1ccccc1)C(C)=O | 4% | 89% (active) | 93.4% (active) | 3% | 91% (active) | 85.9% (active) | 7% | 89% (active) | 91.8% (active) | -10% | 38% | 57% | -8% | 65% | 75% (active) | 6% | 91% (active) | 91% (active) |
| CCC[CH2][Sn]([Cl])([CH2]Cl)[CH2]CCC | 97% (active) | 99% (active) | 99% (active) | 99% (active) | 100% (active) | 99.2% (active) | 98% (active) | 99% (active) | 99.4% (active) | 98% (active) | 98% (active) | 99.3% (active) | 98% (active) | 99% (active) | 99.3% (active) | 99% (active) | 99% (active) | 99.2% (active) |
